Assay outcomes (PubChem BioAssay)
Hits are enriched below; roughly 8.3% of the tested compounds scored in any of these assays.
MCF10A rereplic = A quantitative high throughput screen for small molecules that induce DNA re-replication in MCF 10a normal breast cells; MCF 10A DNA re-replication, Hoechst nuclear intensity, 48 h; Potency, µM (titrated, usually from 46.1 µM), most hits filed as activators; 350,000 tested, 2.9% active; AID 624296, 2012; also: nearly all actives have a fitted effect of over 50% in size
Giardia kill = Small Molecules that selectively kill Giardia lamblia: qHTS; 340,000 tested, 0.15% active; activity change, % at 7.66 µM, hits read low; Giardia lamblia trophozoite viability; in the data active = activity change below about -80%; inconclusive = between about -30% and that limit;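 also: parasites exposed to compound for two days anaerobically before the ATP read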
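Media and compound were dispensed first, then trophozoites at 100 cells/well; plates sat 48 hrs at 37 deg C without oxygen before ATP luminescence reagent was added and read after 15-30 min at room temperature.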
BCR signal inh = qHTS Assay to Find Inhibitors of Chronic Active B-Cell Receptor Signaling; AID 493014, 2011; Potency, µM (titrated, usually from 46.1 µM), actives largely listed as inhibitors; 340,000 tested, 0.05% active; ABC-DLBCL IkBa-CBG/CBR reporter, luminescence ratio, 4 h; active = well fitted inhibition curve with a large enough effect in the signal ratio, with a control signal flat, not every such curve was filed as active; inconclusive = small, poorly fitted or top-dose-only effect, or effect the other way, or a change in a side signal; the % refers to the signal ratio
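Doxycycline induced both beetle luciferases in TMD8 lymphoma cells; IKK-driven degradation limits the IkappaBalpha-fused green signal, while red luminescence normalises for cell number and nonspecific effects. Compounds tested up to 46 uM, 4 hrs.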
RORgamma inh = qHTS for inhibitors of ROR gamma transcriptional activity. Potency, µM (highest dose often 53.6 µM), most hits filed as inhibitors. Drosophila S2 Gal4-RORgamma UAS-luciferase reporter, 20 h. Nuclear receptor ROR-gamma (Mus musculus), P51450. 310,000 tested, 5.4% active; also: nearly all actives have a fitted effect of over 60% in size
Target sequence (P51450 whole entry, looked up, the tested form may be a part): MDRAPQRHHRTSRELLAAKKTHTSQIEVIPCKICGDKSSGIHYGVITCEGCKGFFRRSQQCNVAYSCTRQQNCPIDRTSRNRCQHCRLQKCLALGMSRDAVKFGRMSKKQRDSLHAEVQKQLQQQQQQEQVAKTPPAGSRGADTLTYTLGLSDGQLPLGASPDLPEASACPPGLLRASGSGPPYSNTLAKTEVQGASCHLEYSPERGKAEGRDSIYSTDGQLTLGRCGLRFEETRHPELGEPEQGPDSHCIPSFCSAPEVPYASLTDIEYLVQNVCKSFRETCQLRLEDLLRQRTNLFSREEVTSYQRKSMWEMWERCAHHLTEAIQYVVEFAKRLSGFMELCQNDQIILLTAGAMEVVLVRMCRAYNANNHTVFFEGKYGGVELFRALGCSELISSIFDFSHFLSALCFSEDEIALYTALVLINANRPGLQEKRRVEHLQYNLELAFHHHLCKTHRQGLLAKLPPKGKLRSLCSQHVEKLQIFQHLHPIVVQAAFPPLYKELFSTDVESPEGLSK
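Using a luciferase readout, inhibitors were identified by reduced reporter activity in Drosophila cells coexpressing a copper-inducible Gal4–ROR gamma fusion and UAS-driven Photinus luciferase, incubated 20 hr after 700 uM copper sulfate.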
VP16 counter = VP16 counterscreen qHTS for inhibitors of ROR gamma transcriptional activity; AID 2546, 2010; Potency, µM (titrated, usually from 53.6 µM), usual class: inhibitors; Drosophila S2 Gal4-VP16 UAS-luciferase, luminescence, 20 h; 310,000 tested, 3.5% active;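 also: Gal4-VP16 expression switched on by copper sulfate through the metallothionein promoter; nearly all actives have a fitted effect of over 50% in size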
SW480 rerep = A quantitative high throughput screen for small molecules that induce DNA re-replication in SW480 colon adenocarcinoma cells; SW480 DNA re-replication, Hoechst DNA content imaging, 48 h; Potency, µM (top dose mostly 46.1 µM), hits mostly activators; 340,000 tested, 1.8% active; also: nearly all actives have a fitted effect of over 55% in size
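SW480 cells exposed to compounds for 48 hr at 37 C, 5% CO2, then Hoechst-stained 40 min. Nuclear DNA content imaged by fluorescence scanning (405 nm excitation, 500-530 nm emission); re-replication scored as increased high-intensity nuclei.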
Each line names hits and unclear results; the compound was inactive in the other large screens; ! = not active in a repeat. Unless noted, calls follow the shape of the dose curve; as a rule, active = well fitted curve in the direction sought with a large enough effect; inconclusive = small, poorly fitted or top-dose-only effect, or another doubt; inactive = no such curve, though single readings can be large; an effect the other way counts as inactive or inconclusive.

CCOC(=O)[C@H]1[C@H]2COc3ccc(Br)cc3[C@@H]2N2C(=O)N(c3ccccc3)C(=O)[C@@]12C	none (no result: RORgamma inh, VP16 counter)
CC1CCCN(CC(=O)Nc2ccc(S(=O)(=O)NC3CCCCC3)cc2)C1 (stereo not drawn)	MCF10A rereplic 16.4µM
Cc1ccc(S(=O)(=O)n2c3ccc(F)cc3c3nc(C)sc32)cc1	none (no result: MCF10A rereplic, Giardia kill, SW480 rerep)
COc1ccccc1NC(=O)COC(=O)/C=C/c1cccs1	BCR signal inh inconclusive (no result: RORgamma inh, VP16 counter)
COc1ccc(-c2cc(C(=O)Nc3cc(S(N)(=O)=O)ccc3C)c3ccccc3n2)cc1OC	none (no result: BCR signal inh, RORgamma inh, VP16 counter)
O=C(Nc1ccc2oc(=O)ccc2c1)c1ccc(-c2cccc([N+](=O)[O-])c2)o1	MCF10A rereplic inconclusive, SW480 rerep 20.6µM
CC(C)CC(=O)N1CCN(Cc2ccccc2[N+](=O)[O-])CC1	none
C=CCn1c(O)c(N=NC(=S)Nc2ccccc2F)c2cc(S(=O)(=O)N3CCOCC3)ccc21	BCR signal inh inconclusive, RORgamma inh 0.45µM, VP16 counter 2µM
O=C(Nc1ccc(C(=O)Nc2ccc(C(=O)Nc3ccc(S(=O)(=O)O)c4cc(S(=O)(=O)O)cc(S(=O)(=O)O)c34)cc2)cc1)Nc1ccc(C(=O)Nc2ccc(C(=O)Nc3ccc(S(=O)(=O)O)c4cc(S(=O)(=O)O)cc(S(=O)(=O)O)c34)cc2)cc1	none (no result: MCF10A rereplic, Giardia kill, BCR signal inh, SW480 rerep)
O=C(NNC(=S)NCc1ccccc1)c1ccc(Br)o1	RORgamma inh 8.91µM
CCc1nc2sc3c(c2c(=S)[nH]1)CC(C)(C)OC3	RORgamma inh 2µM, VP16 counter 6.3µM
CCc1nc(N(CC)CC)c2oc3ccccc3c2n1	RORgamma inh 14.1µM, VP16 counter inconclusive
CC(C)(C)OC(=O)N1CC23CC(c4ccc(F)cc4)C(CC2S1(=O)=O)O3 (stereo not drawn)	none (no result: MCF10A rereplic, BCR signal inh, SW480 rerep)
CC1=NN(C(=O)CCc2ccc3c(c2)OCO3)C(O)(C(F)(F)F)C1 (stereo not drawn)	RORgamma inh 4.5µM, VP16 counter 2.2µM
CC1(C)Cc2c(sc3nc(N/N=C/c4ccccc4)[nH]c(=O)c23)CO1	none
COc1cc(C2C(=O)N(C3CCCCCC3)CC(=O)N2Cc2ccccc2)ccc1OC(C)C (stereo not drawn)	none (no result: MCF10A rereplic, Giardia kill, RORgamma inh, VP16 counter, SW480 rerep)
Cc1cc(N(CCO)CCO)nc(-n2nc(C)cc2C)n1	none
Cc1ccc(NC(=O)CSc2nnc(-c3ccco3)c(-c3ccco3)n2)cc1	MCF10A rereplic 5.8µM, BCR signal inh inconclusive, SW480 rerep 16.4µM
CCNc1ncc2nc(-c3ccccc3)c(=O)n(Cc3cccc(OC)c3)c2n1	RORgamma inh inconclusive (no result: MCF10A rereplic, Giardia kill, BCR signal inh, SW480 rerep)
O=C(COC(=O)/C=C/c1ccc(C(F)(F)F)cc1)NCC1CCCCC1	none (no result: RORgamma inh, VP16 counter)
COc1ccc(NC(=O)CN2CCN(CC(=O)Nc3ccccc3F)CC2)c(OC)c1	RORgamma inh inconclusive, VP16 counter inconclusive
COCCN(C(=O)CSc1nc(N)cc(=O)[nH]1)c1c(N)n(Cc2ccccc2)c(=O)[nH]c1=O	none (no result: RORgamma inh, VP16 counter)
CCOc1ccccc1C=C1SC(=S)N(CC)C1=O	none (no result: BCR signal inh, RORgamma inh, VP16 counter)
C=CCN(Cc1cc(OC)ccc1OC)C(=O)c1cc2ccc(OC)cc2[nH]1	MCF10A rereplic inconclusive, SW480 rerep inconclusive
Cc1ccc(C(=O)NC2CCS(=O)(=O)C2)cc1S(=O)(=O)N1CCCC1 (stereo not drawn)	none
Cc1ccc(NC(=O)c2c(C(F)(F)F)nn(C)c2SCc2cccc(C(F)(F)F)c2)cc1C	VP16 counter inconclusive
CC(OC(=O)CCOc1ccccc1)C(=O)Nc1ccc(Cl)cn1 (stereo not drawn)	MCF10A rereplic 16µM, BCR signal inh inconclusive, SW480 rerep inconclusive
COc1ccccc1-n1c(-c2ccccc2)c[nH]c1=S	MCF10A rereplic 5.17µM, RORgamma inh 2.82µM, VP16 counter inconclusive
Cc1cc(NCc2ccccn2)n2nc(C)c(-c3ccc(Cl)cc3)c2n1	MCF10A rereplic inconclusive, RORgamma inh 0.0631µM, VP16 counter 0.708µM
Cc1c(C)n(Cc2ccc(Cl)cc2)c2ccc(C(=O)NCCN3CCOCC3)cc12	MCF10A rereplic 12µM, SW480 rerep inconclusive
CCOC(=O)c1ccc(NC(=O)c2nc[nH]c2C(=O)N2CCc3ccccc3C2)cc1	RORgamma inh 3.55µM, VP16 counter inconclusive
Cc1ccccc1OCCn1cnc2c(N)ncnc21	BCR signal inh 18.4µM
COc1ccc(NC(=S)Nc2cccc3cnccc23)cc1	none
CCOc1cc(C2NC(=O)CCC2[N+](=O)[O-])cc(Br)c1OCC (stereo not drawn)	none
Cc1ccc(N2NC(=O)/C(=C/c3ccc(-c4ccc(Cl)c(C(=O)O)c4)o3)C2=O)cc1	BCR signal inh inconclusive
Cc1ccccc1C1C=C(c2ccc(Cl)cc2)Nc2nnnn21 (stereo not drawn)	none (no result: MCF10A rereplic, Giardia kill, RORgamma inh, VP16 counter, SW480 rerep)
CCC1=NN(C(=O)CCc2ccccc2)C(O)(C(F)(F)F)C1 (stereo not drawn)	MCF10A rereplic inconclusive, RORgamma inh 13µM, VP16 counter inconclusive
O=S(=O)(NCC(O)c1ccccc1)c1ccc(-c2ccccn2)s1 (stereo not drawn)	MCF10A rereplic inconclusive, SW480 rerep 23.1µM
Cc1nn(CC2CCCCC2)c(N)c1-c1ccccc1	RORgamma inh inconclusive, VP16 counter 11µM
CSc1nc2sc3c(c2c(=S)[nH]1)CC(C)(C)OC3	BCR signal inh inconclusive, RORgamma inh 3.2µM, VP16 counter 11µM
CC1Cc2ccccc2N1S(=O)(=O)c1cnc(Cl)c(Br)c1 (stereo not drawn)	MCF10A rereplic inconclusive, SW480 rerep inconclusive
Cc1cccn2c(=O)c3cc(C(=O)NC4CCCC4)c(=N)n(C4CCCC4)c3nc12	MCF10A rereplic 3.5µM, BCR signal inh inconclusive, SW480 rerep 7.1µM
Cc1ccc(NC(=O)c2ccc(NCCc3ccccc3)c([N+](=O)[O-])c2)cc1F	MCF10A rereplic 18µM
COc1ccc(C(=O)Oc2c(CN3CCOCC3)cc(Cl)c3cccnc23)cc1OC	none (no result: BCR signal inh, RORgamma inh, VP16 counter)
CCCc1c2c(cc3c(=O)cc(C(=O)OCC)oc13)CCCC2	none
O=C1CN(C(=O)COC(=O)[C@@H]2CCCN2S(=O)(=O)c2ccc(Cl)cc2)c2ccccc2N1	none (no result: RORgamma inh, VP16 counter)
CCS(=O)(=O)c1nc(S(=O)(=O)c2ccc(Cl)cc2)c(N2CCN(C)CC2)s1	none
Cc1ccc(/C=N\Nc2nc3ccc(Cl)cc3[nH]2)o1	MCF10A rereplic inconclusive, BCR signal inh inconclusive, RORgamma inh 6.3µM, VP16 counter 13µM
COc1ccccc1NC(=S)NNC(=S)Nc1ccc(OC(F)F)cc1	MCF10A rereplic inconclusive, BCR signal inh inconclusive
COC(=O)[C@H]1[C@H]2C[C@@H]3c4[nH]c5cc(OC)ccc5c4CCN3C[C@H]2C[C@@H](OC(=O)c2cc(OC)c(OC)c(OC)c2)[C@@H]1OC	MCF10A rereplic 29.9µM!, BCR signal inh inconclusive, SW480 rerep inconclusive
COc1cccc(-c2nccc(NCc3cccnc3)n2)c1	none (no result: MCF10A rereplic, Giardia kill, BCR signal inh, SW480 rerep)
